Source: PubChem
A selection: hits, their analogues and other compounds. The true share with any hit is near 0.55%.
TRPV1 PAM: potentiators of human vanilloid receptor 1 (TRPV1). actives 0.02% (n = 320,000). potentiation, % at 8.33 µM. Q8NER1. TRPV1-expressing cells, Fluo-8 calcium influx, capsaicin EC20 potentiation; in the data active = potentiation above about 80%; inconclusive = between about 30% and that limit; also: 0% is about no effect
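Fluo-8 calcium influx in TRPV1-expressing cells, kinetic read (ex 480/em 520 nm). Compound added and read 3 min for agonist activity, followed by capsaicin at EC20 final and 2 min further read for enhancement.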
A-T KAP1 phos: potential ataxia-telangiectasia treatment; F2112 A-T fibroblasts, KAP-1 phosphorylation AlphaLISA; neocarzinostatin DNA damage 30 min before lysis; actives 0.19% (n = 320,000); Potency, µM (doses to about 57.5 µM), inactives show at the top dose activation, most hits filed as activators; also: potency is read from the fitted curve at half-maximal effect; % of control where 0% means no effect; nearly all actives have a fitted effect of over 45% in size
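hTERT-immortalized A-T patient fibroblasts (F2112), 500 cells/well in OPTI-MEM, 1% FBS, got compounds for 60 min, then NCS for 30 min at 37C. Lysates were then assayed for phospho-KAP-1 by AlphaLISA (anti-pKAP1 donor, anti-KAP1 acceptor beads), 6 hr at 25C.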
TRPV1 ag: human TRPV1 agonism; TRPV1-expressing cells, Fluo-8 calcium influx, agonist mode; activation, % at 8.33 µM; actives 0.19% (n = 320,000); in the data active = activation above about 80%; inconclusive = between about 30% and that limit; also: 0% is about no effect
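Fluo-8 calcium influx in TRPV1-expressing cells, kinetic read (ex 480/em 520 nm). Compound added and read 3 min for agonist activity, followed by capsaicin at EC20 final and 2 min further read for enhancement.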
IMPase Li cell: cell-permeable IMPase inhibitors with lithium potentiation; CHO-M1 cells, IP1 TR-FRET (IP-One), carbachol + lithium; Potency, µM (series often up to 59.4 µM), for the others: top-dose activity, negative = IMPase inhibition, actives largely listed as inhibitors; actives 0.35% (n = 210,000); AID 1457;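 also: IP1 builds up when IMPase is blocked and the TR-FRET signal falls; potency is read from the fitted curve at half-maximal effect; plate controls were basal vehicle for no effect and high inhibitor control for full effect; nearly all actives have a fitted effect of over 50% in size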
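Concentration–response in CHO-M1 cells, lithium-potentiated; 30 min at 37C. IP1 detected by competitive TR-FRET after 10 min lysis at RT. Hill-fitted AC50.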
Numbers without * were called inactive; ? = inconclusive; . = no result shown; [ ] = another dose, or the depositor's remark. Unless noted, calls follow the shape of the dose curve; as a rule, active = well fitted curve in the direction sought with a large enough effect; inconclusive = small, poorly fitted or top-dose-only effect, or another doubt; inactive = no such curve, though single readings can be large; an effect the other way counts as inactive or inconclusive.

SMILES	TRPV1 PAM	A-T KAP1 phos	TRPV1 ag	IMPase Li cell
COc1ccc(NC2CCCN(C(=O)CCc3ccccc3F)C2)cc1 (centres undefined)	-1	3%	81*	.
O=c1c(-c2ccc(F)cc2)nc2cnc(N3CCNCC3)nc2n1Cc1ccc(F)cc1	.	.	.	23%
O=c1c(-c2cc(F)cc(F)c2)nc2cnc(N3CCNCC3)nc2n1C1CC1	.	.	.	-3%
Cc1oc2c(c(C)cc3oc(=O)c(CC(=O)NCC(=O)NCC(=O)O)c(C)c32)c1C	4	5.6µM*	-2	.
c1ccc(N(c2ccccc2)c2nc(N3CCCC3)nc(-n3ccnc3)n2)cc1	3	20%	?	24%[38.3 µM]
Cc1nc(SCC(=O)Nc2ccccc2)c2oc3ccccc3c2n1	10	12%	1	.
CCOC(=O)c1cnc2c(-c3ccc(Cl)cc3)cnn2c1C	16	5%	2	-1%
CCC(N)(C(=O)O)c1ccc(C(=O)O)cc1 (centres undefined)	.	.	.	-4%
Cc1c(Cl)cc(C(C)(C)C)c(O)c1Cc1c(C)c(Cl)cc(C(C)(C)C)c1O	.	.	.	3%
COc1cc2oc(=O)cc(C)c2c(OC)c1OC	-6	6%	-1	-2%
O=C(CCc1cccc(Cl)c1)N1CCCC(Nc2ccccc2)C1 (centres undefined)	-2	4%	84*	.
CC(C)(C)c1nnc2sc(SC/C(O)=C(\C#N)c3nc4ccccc4[nH]3)nn2c1=O	-6	-9%	4	13µM*
CC1=NOC(=O)/C1=C\c1ccc(-c2ccccc2Br)o1	16	-7%	-5	7.1µM*
CCN(C(=O)COC(=O)c1cncc(Br)c1)C1CCS(=O)(=O)C1 (centres undefined)	80*	2%	6	1%
COc1ccc(NC(=O)CCC(=O)c2ccc(C(C)C)cc2)cc1	-5	-3%	?	.
Cc1cc(/C=C2\Cc3ccccc3C2=O)c(C)n1-c1ccccc1	-1	7%	86*	14%
COc1ccc(C(=O)Nc2cccc(/C=C/c3nc4ccccc4c(=O)[nH]3)c2)cc1	-1	20µM*	0	.
CCCCn1c(=S)[nH]c2c(oc3ccc(Cl)cc32)c1=O	16	-1%	-1	10µM*
N#Cc1c2c(c(-c3ccccc3Cl)[nH]c1=S)CCCC2	1	-5%	3	10µM*
CCOC(=O)c1nn(-c2cccc(C)c2)c2nc(-c3ccccc3)c(C#N)c(=O)n12	3	-7%	-1	4µM*
CCCCC(CC)CNC(=O)CC1Nc2c3ccccc3nc(=S)n2C1=O (centres undefined)	-5	-1%	-2	13µM*
COc1cc(-c2ccc(N=Nc3ccc4c(S(=O)(=O)O)cc(S(=O)(=O)O)c(N)c4c3O)c(OC)c2)ccc1N=Nc1ccc2c(S(=O)(=O)O)cc(S(=O)(=O)O)c(N)c2c1O	.	.	.	139%
CCOc1ccccc1CNC(=O)CN1C(=O)CSc2ccc(S(=O)(=O)N3CCOCC3)cc21	-9	-6%	2	.
COc1ccc(-c2cc(C(F)(F)F)c(C#N)c(SCC(=O)O)n2)cc1OC	-9	8.9µM*	-4	.
CN(C)CCOC(=O)c1ccc(N)cc1	.	.	.	1%
SMILES	TRPV1 PAM	A-T KAP1 phos	TRPV1 ag	IMPase Li cell
CCc1ccccc1NC(=O)c1nnn(CC(=O)Nc2cccc(C)c2C)c1N	.	-9%	.	10µM*
COc1ccccc1NC(=S)N1CC(C)(C)C1=O	-22	5.6µM*	24	.
O=C(N/N=C/C1CC2C=CC1C2)c1ccccc1O (centres undefined)	-27	32µM*	?	.
O=C(CSc1nc2c(c(C(F)(F)F)n1)CCc1ccccc1-2)NCc1ccc(F)cc1	-20	2%	?	1%
CC(C)c1ccc(/C=C/C(=O)N2CCOCC2)cc1	8	1%	94*	.
CN1CCN(C2=CC3=CC(=C(C#N)C#N)CCC3CC2)CC1 (centres undefined)	-5	0%	184*	64%
CCc1nc(Nc2cccc(OC)c2)c2oc3ccccc3c2n1	0	17%	81*	.
COc1cccc(CCNC(=O)CCc2nnc(-c3ccc4c(c3)OCO4)o2)c1	3	10%	1	.
O=C(Nc1nc2nccc(-c3ccccc3)n2n1)c1ccccc1	4	7%	0	.
CC1(C)CC(NCCN2CCN(C3=CC(=C(C#N)C#N)CC(C)(C)C3)CC2)=CC(=C(C#N)C#N)C1	7	-5%	9	7%
Fc1ccc(/C=N/NC(=S)Nc2ccc(Cl)cc2Cl)cc1	-1	7.1µM*	1	.
Cc1ccc(NC(=O)C(=Cc2ccc(C(=O)O)cc2)C(=O)Nc2ccc(C)cc2C)c(C)c1	-38	20µM*	0	.
N=C1/C(=C\c2coc3ccccc3c2=O)C(=O)N=C2SC(c3ccncc3)=NN12	-18	-6%	91*	.
C=C1CC[C@H](O)C/C1=C/C=C1\CCC[C@]2(C)C([C@H](C)CC[C@@H](O)C(C)(C)O)CC[C@@H]12 (some centres undefined)	.	.	.	-8%
Cc1c(Cl)c(-c2n[nH]c(=S)n2-c2ccc(F)cc2)nn1C	?	0%	3	11µM*
Cn1c2ccccc2c2ncn(Cc3ccco3)c(=O)c21	1	3%	-3	4%[38.3 µM]
CC1CCN(C2=NC(=O)/C(=C/c3ccccc3F)S2)CC1	-4	-7%	88*	.
S=c1[nH]ncn2c1cc1oc3ccccc3c12	12	-3%	-2	1.1µM*
O=S(=O)(Nc1ccc(-c2nc3cccnc3s2)cc1)c1ccc(Cl)s1	22	10%	-5	2%[38.3 µM]
COc1ccc(-c2nc3c(c4c2C[C@H](c2ccccc2)OC4)CN(S(=O)(=O)c2ccc(NC(C)=O)cc2)CC3)c(C)c1	.	.	.	-1%
CCN(CC)CC(O)CN1C(=O)NC(C)(C)C1=O (centres undefined)	0	4%	-1	2%
Cc1ccc(NC2CCCN(C(=O)CN3C(=O)c4ccccc4C3=O)C2)cc1C (centres undefined)	5	0%	?	.
OC[C@@H]1[C@@H](c2ccc(Cl)cc2)C(c2ccccc2)=NN1c1ccccc1	.	13%	.	22µM*
[O][C@H]1[C@@H](O)[C@@H](CO)O[C@@H](O[C@@H]2[C@@H]3OC[C@H]2O[C@H](O[C@@H]2[C@@H](O)[C@H](C[C@@H]4[C@@H]5OC[C@H]4O[CH][C@@H]5O)O[C@H](CO)[C@@H]2OS(=O)(=O)O)[C@@H]3OS(=O)(=O)O)[C@@H]1O	.	.	.	-4%
O=C1Cc2ccccc2Sc2ccccc21	?	3%	6	-23%[38.3 µM]
SMILES	TRPV1 PAM	A-T KAP1 phos	TRPV1 ag	IMPase Li cell
COc1ccccc1-c1nn2c(C(F)(F)F)nnc2s1	-17	-4%	?	7.9µM*
Cc1ccc(O)c(C(=O)/C=C/c2ccc3c(c2)OCCCO3)c1	7	16µM*	3	-3%
O=C(NCCC1=CCCCC1)c1ccc(=O)oc1	5	2%	10	-6%[38.3 µM]
CCn1nc(CC(C)C)cc1C(=O)N1CCCC(Nc2ccc(F)cc2)C1 (centres undefined)	-27	0%	?	.
O=C(O)CNC(=O)[C@H]1NC(C(F)(F)F)(C(F)(F)F)OC1(C(F)(F)F)C(F)(F)F	.	.	.	-13%
Cc1nc(-c2ccc(Br)cc2)ccc1C(=O)O	11	-10%	2	8.9µM*
O=C(Nc1ccncc1)c1ccc(Br)cc1	-28	1%	113*	.
Cc1ccc(S(=O)(=O)NCCNC(=O)c2cc(OCC(F)(F)F)ccc2OCC(F)(F)F)cc1	-30	4%	?	11µM*
CC(C)(C)c1ccc(C(=O)N/N=C/c2ccccn2)cc1	-2	7%	83*	.
CC1(C)C(=O)NC2=C1C(=O)C(=O)c1ccccc12	.	.	.	89%
